High-throughput results from PubChem BioAssay.
Sm TGR block: qHTS Assay for the Inhibitors of Schistosoma Mansoni Peroxiredoxins; Schistosoma mansoni thioredoxin glutathione reductase (TGR), Q962Y6; Potency, µM (highest dose often 114 µM), inactives show at the highest dose activity change, negative = inhibition, most hits filed as inhibitors; actives 3% (n = 360,000); AID 485364, 2010; purified TGR, DTNB reduction, TNB absorbance 405 nm; further: potency means the concentration at half of the fitted maximal effect; nearly all actives have a fitted effect of over 60% in size
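Kinetic colorimetric format: TGR-catalysed, NADPH-driven DTNB reduction monitored via TNB absorbance. Enzyme dispensed at 20 nM; compound exposure 15 min at room temperature before reaction start.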
FMDV antiviral: High Throughput Screening for Foot and Mouth Disease Virus Antivirals; FMDV antiviral cell-based qHTS; Potency, µM (doses to about 57.9 µM), for the others: at the top dose activity change, negative = inhibition, usual class: inhibitors; actives 1.2% (n = 410,000); calls by dose curve; tested in HEK293T cells; further: read-out not given here; potency means the concentration at half of the fitted maximal effect; nearly all actives have a fitted effect of over 45% in size
HCMV inh: qHTS Assay for inhibitors of the human cytomegalovirus (HCMV); HFF cells, HCMV-luciferase reporter, 72 h; hits give low values; activity change, negative = inhibition, % at 57.5 µM; actives 4.5% (n = 410,000); in the data active means activity change below about -60%; inconclusive means no clear call, values can overlap the other calls; inactive means above about -39%
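After 16 h attachment at 37C, HFF cells received test compound and HCMV-luciferase (1 PFU/cell); reporter luminescence read 72 h later, data normalized against buffer-only and known inhibitor Salinomycin.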
VACV mCherry inh: qHTS for Stage-Specific Inhibitors of Vaccinia Orthopoxvirus: mCherry Reporter Primary qHTS. Vaccinia virus mCherry reporter infection, fluorescence. Potency, µM (doses to about 36.5 µM), without a hit: at the top dose activity change, negative = inhibition, actives largely listed as inhibitors. actives 0.63% (n = 310,000). AID 720579, 2013; calls by dose curve; tested in A549 cells; further: potency means the concentration at half of the fitted maximal effect; nearly all actives have a fitted effect of over 35% in size
HCV inh: qHTS Assay for Inhibitors of Hepatitis C Virus (HCV); Huh7.5.1 HCVcc-Cre infection, luciferase reporter, 44 h; Potency, µM (highest dose often 41.8 µM), for inactives: at the highest dose activity change, negative = inhibition, most hits filed as inhibitors; actives 3.4% (n = 340,000); further: potency means the concentration at half of the fitted maximal effect
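Cells (1,000/well) were plated 4 h before compound, then infected with HCVcc-Cre virus (~0.5 moi). After 44 h further culture, infection was read as luciferase luminescence following a 15 min substrate incubation at room temperature.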
Vaccinia Venus: qHTS for Stage-Specific Inhibitors of Vaccinia Orthopoxvirus: Venus Reporter Primary qHTS | actives 0.46% (n = 330,000) | Vaccinia virus Venus reporter expression, fluorescence | Potency, µM (highest dose often 36.5 µM), for the others: at the top dose activity change, negative = inhibition, hits mostly inhibitors; calls by dose curve; tested in A549 cells; further: potency means the concentration at half of the fitted maximal effect; nearly all actives have a fitted effect of over 30% in size
Active calls of the source: *; i = inactive; ? = inconclusive; . = no result shown; [ ] = remark or other dose. Compounds with a hit are over-represented: about 9.3% of the library has one in this group of screens. Unless noted, the call rests on the fitted dose curve; in most records, active means well fitted curve in the direction sought with a large enough effect; inconclusive means small, poorly fitted or top-dose-only effect, or another doubt; inactive means no such curve, though single readings can be large; an effect the other way counts as inactive or inconclusive. On the % scale 0 is the no-effect control and ±100 the full control effect.

SMILES | Sm TGR block | FMDV antiviral | HCMV inh | VACV mCherry inh | HCV inh | Vaccinia Venus
N#CC(c1ccc(Cl)nn1)c1ccccc1Cl (stereo unspecified) | 8% | 59% | -63* | . | 9% | -10%
COc1ccc(-c2csc(Nc3ccc(C)cn3)n2)cc1OC | . | -10% | -20 | . | 13µM* | .
Cc1oc(S(=O)(=O)N2CCCCC2)cc1NC(=O)Nc1ccccc1 | 10µM* | 6% | 17 | i | 23% | -6%
Cc1ccc(Cl)cc1N1CCN(C(=O)Cn2ncn3cccc3c2=O)CC1 | -20% | ? | -76* | -3% | -25% | -7%
Cc1cc(C(=O)NCc2cc(C)n(C)n2)sc1-c1ccccc1 | -2% | -24% | -83* | -10% | 4µM* | -24%
Cc1ccc2nc(NC(=O)C3CCCN(S(=O)(=O)c4cccc5nsnc45)C3)sc2c1 (stereo unspecified) | 0% | -8% | -22 | -21% | 11µM* | -28%
O=C(c1cc(COc2c(F)cccc2F)on1)N1CCC(c2ccncc2)CC1 | 3% | -4% | -84* | -22% | 5µM* | -4%
COc1ccccc1C(C(=O)c1ccccc1)c1ccc2ccccc2c1 (stereo unspecified) | . | -16% | 7 | ? | . | -3%
O=C(N/N=C/c1cccc(F)c1)c1c(O)c2ccccc2[nH]c1=O | -20% | 5% | -37 | -20% | 13µM* | -12%
CN1/C(=C\C(=O)COc2ccc3c(c2)OCO3)C(C)(C)c2ccccc21 | -19% | 25µM* | ? | -23% | ? | -4%
COC(=O)C(C)Oc1ccc(Oc2nc(Cl)ccc2Cl)cc1 (stereo unspecified) | 16% | -12% | -34 | . | -1% | .
CC(C)n1nc(C(=O)OCC(=O)NCCc2ccc(S(N)(=O)=O)cc2)c2ccccc2c1=O | . | -10% | 0 | . | 6% | .
C#CCOCCOCCOCCNc1nc(N2CCOCC2)nc(N2CCN(C(=O)CCCCCCCCCCNC(=O)Cn3cc(CCCCCN)nn3)CC2)n1 | ? | 0% | -21 | i | 19% | -21%
CCc1ccc(NC(=O)Cn2cnc([N+](=O)[O-])c2)cc1 | 6% | -15% | -38 | . | -3% | .
C[C@H](CO)N1C[C@H](C)[C@H](CN(C)S(=O)(=O)c2ccc(Cl)cc2)OCc2ccccc2-c2c(n(C)c3ccccc23)C1=O | . | -15% | -68* | ? | . | ?
Cn1c(C(=O)NCCc2c[nH]c3ccccc23)cc2sccc21 | 0% | 20% | 91 | ? | ? | ?
CCOc1ccc(OCCSc2ccc(S(=O)(=O)N3CCN(C)CC3)cn2)cc1 | -1% | -21% | 0 | . | 11µM* | .
CC(C)(C)OC(=O)N(CCc1ccccc1)Cc1cccc(OCc2cccc(NC(=O)C3CCC3)c2)c1 | . | -22% | -17 | 0% | -5%[8.37 µM] | -5%
O=[N+]([O-])c1ccc(/C=N/Nc2ccnc3cc(Cl)ccc23)o1 | -34% | 22% | -66* | 16µM* | ? | ?
O=C(O)/C=C/C(=O)NNC(=O)c1ccccc1Br | 3.5µM* | 29% | -2 | . | 3% | .
CCCn1c(=O)c2c(nc3n2CCN3Cc2ccco2)n(C)c1=O | 0% | -21% | 21 | 0% | -19% | -17%
CCc1ccc(N2C(=O)NC(=O)C(Cc3ccc(OC)cc3OC)C2=O)cc1 (stereo unspecified) | ? | -18% | 22 | -16% | -1% | -9%
O=C(NCCc1c[nH]c2ccccc12)c1cc2sccc2n1Cc1ccccc1 | -23% | ? | -25 | . | 5µM* | .
CCCCNC(=O)N1CCCN(c2ccc(C#N)cn2)CC1 | 6% | 5% | -65* | . | 7% | .
COc1ccc(Cc2n[nH]c(=O)c3ccccc23)cc1OC | 1% | ? | 159 | . | -1% | .
SMILES | Sm TGR block | FMDV antiviral | HCMV inh | VACV mCherry inh | HCV inh | Vaccinia Venus
COc1ccc(S(=O)(=O)Nc2ccc(S(=O)(=O)N(C)C)cc2)cc1[N+](=O)[O-] | 1% | 31% | -4 | -2% | 5% | -6%
Cc1nc2c(sc(=S)n2Cc2ccco2)c(=O)n1CC(=O)Nc1cc(F)ccc1F | -14% | 0% | 9 | . | 13µM* | .
Cc1cc(/C=C2/NC(=O)NC2=O)c(C)n1-c1sc2c(c1C#N)CCCC2 | ? | -17% | -73* | ? | -29% | -20%
O=C(CNC(=O)c1cccs1)NCC(=O)OCc1ccc(Cl)cc1 | 8% | . | -26 | -11% | 18% | -4%
O=C(O)c1cccc(NC(=O)C23CC4CC(C2)CC(n2cnc(Cl)n2)(C4)C3)c1 | -2% | 1% | -17 | . | 16% | -9%
Cn1c(CCN2CCN(c3ccccn3)CC2)nc2cc(NC(=O)COc3ccc(Cl)cc3)ccc21 | -3% | 11µM* | -97* | . | 2.2µM* | .
O=C(/C=C/c1ccc(S(=O)(=O)NCc2ccco2)cc1)NCc1cccc(Cl)c1 | -15% | -17% | 7 | ? | ? | ?
COC(=O)C(CC(=O)c1ccc(C)cc1)n1nc(C)cc1C (stereo unspecified) | 13µM* | 9% | 29 | . | 0% | .
CN1CCc2c1nc1ccccc1c2N=C1CCCN1Cc1ccccc1 | -1% | -28% | -61* | . | ? | .
CN1CC(=O)N(CC(=O)N2N=C(c3ccc(Cl)cc3)CC2c2ccco2)C1=O (stereo unspecified) | 22µM* | -2% | -5 | -15% | 17% | -14%
C=CCNC(=O)c1ccc(C2SCC(=O)N2Cc2ccco2)cc1 (stereo unspecified) | 28µM* | -3% | 63 | -14% | -11% | 13%
N=c1c(C(=O)NCC2CCCO2)cc2c(=O)n3ccccc3nc2n1Cc1ccccc1Cl (stereo unspecified) | -15% | -23% | -101* | i | ? | -5%
CCOC(=O)COc1ccc(/C=C/[N+](=O)[O-])c(OCC(=O)OCC)c1 | 17% | 14µM* | -105* | . | ? | .
Cc1ccc([N+](=O)[O-])cc1N=Nc1c(C)[nH]n(C(N)=S)c1=O | -2% | 8% | 15 | . | 11% | .
CN1/C(=C\C(=O)C[n+]2ccc3ccccc3c2)C(C)(C)c2ccccc21 | -18% | ? | -97* | -3% | ? | -4%
CC1=NOC(=O)/C1=C\c1ccc(-c2ccccc2Br)o1 | ? | 25µM* | -10 | . | -17% | .
